The nature of assay [1]: ATG_TAL_CIS: Attagene CIS-FACTORIAL HepG2 Assay for human TAL Basal Promoter (AID 2282966; active = hit-call score of the fitted dose curve at least 0.9, where 1 is the maximum; inactive = score below 0.9;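 also: background control endpoint measuring basal TAL promoter reporter mRNA not a specific factor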). The conditions noted are these: HepG2 Attagene cis-factorial TAL promoter reporter; actives raise or lower the signal. The procedure, abridged: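 RT-PCR plus capillary electrophoresis quantifies reporter mRNA induction in transiently transfected HepG2 cells after 24 h chemical treatment. DMSO serves as negative control and baseline for bidirectional fitting.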

For assay [2], the target named is Nuclear receptor subfamily 1 group I member 3 (Homo sapiens) (UniProt Q14994). Briefly: ATG_CAR_TRANS: Attagene TRANS-FACTORIAL HepG2 Assay for human Constitutive Androstane Receptor (CAR) (AID 2282969).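 Also: activators raise reporter mRNA above DMSO so AC50 marks induction.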 The note with it: HepG2 Attagene TRANS-FACTORIAL CAR reporter. The procedure, abridged: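 Readout is reporter mRNA induction, quantified by fluorescent primer extension and capillary electrophoresis after RT-PCR. Cells were HepG2 transiently carrying chimeric NR-Gal4 constructs with GAL4-UAS reporters, treated for 24 h; activity scored upward from DMSO.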

Assay [3] deals with Steroid hormone receptor ERR1 (Homo sapiens) (UniProt P11474). Briefly: ATG_ERRa_TRANS: Attagene TRANS-FACTORIAL HepG2 Assay for human Estrogen-Related Receptor alpha (ERRa) (AID 2282971). The note with it: HepG2 Attagene TRANS reporter, ERRa transactivation. An outline of the steps: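 Reporter transcripts from ERRa-Gal4 chimera activity measured in transiently transfected human HepG2 cells 24 hours after dosing, using RT-PCR with 6-FAM primer extension, HpaI digestion and capillary electrophoresis; DMSO is baseline.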

Assay [4] addresses X-box-binding protein 1 (Homo sapiens) (UniProt P17861). As to the kind of experiment: ATG_Xbp1_CIS: Attagene CIS-FACTORIAL HepG2 Assay for human X-box Binding Protein 1 (XBP1) (AID 2282972; active = hit-call score of the fitted dose curve at least 0.9, where 1 is the maximum; inactive = score below 0.9). The note with it: HepG2 XBP1 cis-element reporter, Attagene multiplex; actives raise or lower the signal. The procedure, abridged: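 HepG2, transient MRTU transfection (cis-promoter driven), 24 h compound exposure. Total RNA → oligo(dT) RT → PCR → 6-FAM labeling → HpaI cut → CE. Bidirectional fit vs DMSO.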

A short description of assay [5]: ATG_GAL4_TRANS: Attagene TRANS-FACTORIAL HepG2 Assay for GAL4 (Internal Marker) (AID 2282976). The conditions noted are these: HepG2 Attagene TRANS GAL4 internal marker reporter. The procedure, abridged: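 In transfected human HepG2 liver cells dosed 24 h, GAL4 reporter mRNA serves as a baseline marker. Detection by RT-PCR with fluorescent capillary electrophoresis, activity fitted upward relative to DMSO.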

Assay [6] has as its target Estrogen-related receptor gamma (Homo sapiens) (UniProt P62508). Briefly: ATG_ERRg_TRANS: Attagene TRANS-FACTORIAL HepG2 Assay for human Estrogen-Related Receptor gamma (ERRg) (AID 2282977).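 Also: hits increase reporter signal over DMSO so potencies reflect activators.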 The note with it: HepG2 Attagene TRANS reporter, ERRg transactivation. An outline of the steps: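 Transient HepG2 transfectants, 24 h compound exposure, GAL4-UAS reporter mRNA by RT-PCR/6-FAM labelling/capillary electrophoresis; positive direction vs DMSO.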

Assay [7] addresses Hepatocyte nuclear factor 4-alpha (Homo sapiens) (UniProt P41235). As to the kind of experiment: ATG_HNF4a_TRANS: Attagene TRANS-FACTORIAL HepG2 Assay for human Hepatocyte Nuclear Factor 4 alpha (HNF4a) (AID 2282982). The conditions noted are these: HepG2 HNF4a transactivation reporter, mRNA readout. An outline of the steps:
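Transfected HepG2 reporter cells are dosed for 24 h; reporter RNA is reverse-transcribed, amplified, fluorescently labelled and HpaI-digested before CE sizing. Positive-direction fit against DMSO.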

Assay [8] in a line: ATG_M_06_TRANS: Attagene TRANS-FACTORIAL HepG2 Assay for M06 Transcription Factor (Internal Marker) (AID 2282983).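 Also: reporter transcript level by RT-PCR then capillary electrophoresis fluorescence.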 The note with it: HepG2 Attagene TRANS M06 internal marker reporter. An outline of the steps:
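Cells: HepG2, transient multi-reporter transfection. Exposure: 24 h. Detection: RT-PCR, 6-FAM labelling, HpaI digestion (2 h, 37 °C), capillary electrophoresis. Baseline: DMSO.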

Assay [9] concerns the target Transcriptional activator Myb (Homo sapiens) (UniProt P10242). As to the kind of experiment: ATG_Myb_CIS: Attagene CIS-FACTORIAL HepG2 Assay for human Myeloblastosis (Myb) Proto-Oncogene Transcription Factor (AID 2282986; active = hit-call score of the fitted dose curve at least 0.9, where 1 is the maximum; inactive = score below 0.9). The conditions noted are these: HepG2 Attagene CIS-FACTORIAL Myb reporter transcription; actives raise or lower the signal. The procedure, abridged:
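Multiplexed cis-reporter system in HepG2: transient transfection, 24 h treatment, mRNA readout by RT-PCR and capillary electrophoresis. Both increases and decreases are scored versus DMSO negative control.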

The target in assay [10] is Nuclear respiratory factor 1 (Homo sapiens) (UniProt Q16656). As to the kind of experiment: ATG_NRF1_CIS: Attagene CIS-FACTORIAL HepG2 Assay for human Nuclear Respiratory Factor 1 (NRF1) Orphan Gene (AID 2282987; active = hit-call score of the fitted dose curve at least 0.9, where 1 is the maximum; inactive = score below 0.9). The conditions noted are these: HepG2 NRF1 cis-element reporter, Attagene multiplex; actives raise or lower the signal. An outline of the steps:
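Endogenous factor activity was captured via cis-element-driven reporter transcripts in HepG2 cells. Following 24 h chemical treatment, transcripts were quantified by RT-PCR and capillary electrophoresis.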

Assay [11] is described as follows: ATG_VDRE_CIS: Attagene CIS-FACTORIAL HepG2 Assay for human Vitamin D Receptor Element (VDRE) (AID 2282968; active = hit-call score of the fitted dose curve at least 0.9, where 1 is the maximum; inactive = score below 0.9). The note with it: HepG2 VDRE cis-reporter transcription, actives raise or lower the signal. The procedure, abridged:
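In transiently transfected HepG2 liver cells, gain or loss of reporter mRNA after 24 h exposure is scored relative to DMSO, using fluorescence detection by capillary electrophoresis of RT-PCR products.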

A short description of assay [12]: ATG_M_19_TRANS: Attagene TRANS-FACTORIAL HepG2 Assay for M19 Transcription Factor (Internal Marker) (AID 2282974). The note with it: HepG2 Attagene TRANS-FACTORIAL M19 internal marker reporter. The procedure, abridged: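 Gain-of-signal in reporter mRNA, relative to DMSO, was scored from capillary electrophoresis fluorescence. HepG2 cells carried transiently transfected multiple reporter transcription units and were incubated with test chemicals for 24 h.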

A short description of assay [13]: ATG_M_32_TRANS: Attagene TRANS-FACTORIAL HepG2 Assay for M32 Transcription Factor (Internal Marker) (AID 2282984).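 Also: transcript level of a background control reporter unit measured by RT-PCR and capillary electrophoresis.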 The conditions noted are these: HepG2 Attagene TRANS M32 internal marker reporter. An outline of the steps: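 Using transiently transfected HepG2 cells exposed to test chemicals for 24 h, reporter transcripts are converted to labelled cDNA fragments and quantified by capillary electrophoresis. DMSO defines the activity baseline.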

Assay [14] deals with Nuclear receptor subfamily 4 group A member 2 (Homo sapiens) (UniProt P43354). As to the kind of experiment: ATG_NURR1_TRANS: Attagene TRANS-FACTORIAL HepG2 Assay for human Nuclear Receptor Related Protein 1 (NURR1) (AID 2282985). The note with it: HepG2 Attagene TRANS reporter, mRNA readout. An outline of the steps: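 Cells: HepG2, transiently transfected. Exposure: 24 h. Detection: fluorescence of labelled RT-PCR products separated by capillary electrophoresis; upward fit versus DMSO.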

Assay [15] has as its target Oxysterols receptor LXR-alpha (Homo sapiens) (UniProt Q13133). Briefly: ATG_LXRa_TRANS: Attagene TRANS-FACTORIAL HepG2 Assay for human Liver X Receptor alpha (LXRa) (AID 2282980). The conditions noted are these: HepG2 Attagene TRANS reporter, LXRa transactivation. An outline of the steps: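 Chemical-induced reporter mRNA measured by RT-PCR with fluorescent labelling and capillary electrophoresis after 24 h dosing of transiently transfected HepG2 cells expressing exogenous NR-Gal4 chimeras; increases scored against DMSO baseline.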

Assay [16] addresses Glucocorticoid receptor (Homo sapiens) (UniProt P04150). Briefly: ATG_GR_TRANS: Attagene TRANS-FACTORIAL HepG2 Assay for human Glucocorticoid Receptor (GR) (AID 2282978).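 Also: activators score as hits since higher reporter transcript over DMSO is fitted.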 The note with it: HepG2 Attagene TRANS GR reporter, mRNA transcription. An outline of the steps: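 HepG2 transient transfection, multiple reporter units, GAL4-UAS under NR-GAL4 chimera control. 24 h treatment. Reporter mRNA by RT-PCR/CE fluorescence, DMSO as negative control.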

In assay [17] the target is Bile acid receptor (Homo sapiens) (UniProt Q96RI1). Briefly: ATG_FXR_TRANS: Attagene TRANS-FACTORIAL HepG2 Assay for Farnesoid X Receptor (FXR) (AID 2282979).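 Also: hits raise reporter mRNA above DMSO so AC50 marks FXR activation.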 The note with it: HepG2 Attagene TRANS FXR-GAL4 reporter transcription. The procedure, abridged: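 Reporter transcripts from transfected HepG2 cells were measured 24 h after dosing, using RT-PCR with capillary electrophoresis of 6-FAM-labelled fragments. The read-out reflects activity of exogenous FXR-Gal4 chimera on GAL4-UAS units, with induction relative to DMSO.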

Assay [18] deals with Oxysterols receptor LXR-beta (Homo sapiens) (UniProt P55055). As to the kind of experiment: ATG_LXRb_TRANS: Attagene TRANS-FACTORIAL HepG2 Assay for human Liver X Receptor beta (LXRb) (AID 2282981). The note with it: HepG2 Attagene TRANS GAL4-LXRb reporter, mRNA. An outline of the steps:
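Cells: HepG2, transiently transfected with GAL4-UAS reporter units plus LXRb-Gal4 fusion. Treatment: 24 h. Detection: reporter mRNA by RT-PCR, 6-FAM labelling, HpaI digestion, capillary electrophoresis.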

Inconclusive results are not listed. Activity calls are given as the source filed them. The calls were made as follows, unless noted: active = hit-call score of the fitted dose curve at least 0.9, where 1 is the maximum; inconclusive = response in the unintended direction; inactive = score below 0.9.

Steroid hormone receptor ERR1 (Homo sapiens), sequence (P11474 whole entry, looked up, the tested form may be a part): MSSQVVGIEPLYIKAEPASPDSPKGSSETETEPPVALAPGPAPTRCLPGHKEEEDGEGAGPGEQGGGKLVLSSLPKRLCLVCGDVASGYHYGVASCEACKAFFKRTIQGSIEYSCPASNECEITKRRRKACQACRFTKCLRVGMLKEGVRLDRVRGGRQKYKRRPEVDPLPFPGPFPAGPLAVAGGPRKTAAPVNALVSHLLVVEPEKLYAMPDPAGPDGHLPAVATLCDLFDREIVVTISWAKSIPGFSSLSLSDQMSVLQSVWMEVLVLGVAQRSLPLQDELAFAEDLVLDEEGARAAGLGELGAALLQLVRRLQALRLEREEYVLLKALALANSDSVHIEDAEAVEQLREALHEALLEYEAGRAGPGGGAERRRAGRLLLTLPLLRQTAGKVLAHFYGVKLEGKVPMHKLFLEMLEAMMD
Nuclear respiratory factor 1 (Homo sapiens), sequence (Q16656 whole entry, looked up): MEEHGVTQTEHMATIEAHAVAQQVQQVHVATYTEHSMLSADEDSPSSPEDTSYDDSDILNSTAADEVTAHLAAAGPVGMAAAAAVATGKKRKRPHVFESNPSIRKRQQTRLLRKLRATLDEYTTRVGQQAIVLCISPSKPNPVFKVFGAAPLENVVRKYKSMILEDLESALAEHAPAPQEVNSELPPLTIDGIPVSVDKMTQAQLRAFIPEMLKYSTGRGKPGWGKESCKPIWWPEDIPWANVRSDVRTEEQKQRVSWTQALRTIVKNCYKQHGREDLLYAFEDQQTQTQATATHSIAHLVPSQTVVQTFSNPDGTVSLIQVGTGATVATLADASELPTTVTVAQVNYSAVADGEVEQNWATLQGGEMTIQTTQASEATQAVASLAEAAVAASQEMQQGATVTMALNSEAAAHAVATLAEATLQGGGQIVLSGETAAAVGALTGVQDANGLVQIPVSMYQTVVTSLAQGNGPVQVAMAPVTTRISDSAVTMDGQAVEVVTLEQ
Estrogen-related receptor gamma (Homo sapiens), sequence (P62508 whole entry, looked up, the tested form may be a part): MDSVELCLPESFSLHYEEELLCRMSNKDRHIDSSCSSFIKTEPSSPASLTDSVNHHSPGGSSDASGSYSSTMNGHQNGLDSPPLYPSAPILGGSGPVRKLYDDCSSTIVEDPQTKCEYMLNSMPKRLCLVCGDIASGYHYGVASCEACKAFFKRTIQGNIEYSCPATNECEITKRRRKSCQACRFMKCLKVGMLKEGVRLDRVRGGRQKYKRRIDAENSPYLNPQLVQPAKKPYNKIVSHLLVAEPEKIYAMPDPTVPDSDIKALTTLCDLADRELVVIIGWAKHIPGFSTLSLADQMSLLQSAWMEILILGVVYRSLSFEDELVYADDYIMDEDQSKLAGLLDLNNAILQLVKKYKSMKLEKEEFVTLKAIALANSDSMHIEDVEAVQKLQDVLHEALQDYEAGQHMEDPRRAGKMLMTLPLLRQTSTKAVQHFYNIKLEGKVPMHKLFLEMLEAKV
Nuclear receptor subfamily 1 group I member 3 (Homo sapiens), sequence (Q14994 whole entry, looked up, the tested form may be a part): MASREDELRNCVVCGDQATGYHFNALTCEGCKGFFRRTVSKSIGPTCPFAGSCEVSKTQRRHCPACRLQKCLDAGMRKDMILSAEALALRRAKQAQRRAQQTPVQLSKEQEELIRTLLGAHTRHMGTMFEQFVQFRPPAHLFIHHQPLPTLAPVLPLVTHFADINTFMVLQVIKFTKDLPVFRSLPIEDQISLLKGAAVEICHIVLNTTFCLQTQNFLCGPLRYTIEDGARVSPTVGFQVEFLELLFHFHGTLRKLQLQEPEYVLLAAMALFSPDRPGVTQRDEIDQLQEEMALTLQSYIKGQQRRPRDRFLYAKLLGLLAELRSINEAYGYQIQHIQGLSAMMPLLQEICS
Nuclear receptor subfamily 4 group A member 2 (Homo sapiens), sequence (P43354 whole entry, looked up): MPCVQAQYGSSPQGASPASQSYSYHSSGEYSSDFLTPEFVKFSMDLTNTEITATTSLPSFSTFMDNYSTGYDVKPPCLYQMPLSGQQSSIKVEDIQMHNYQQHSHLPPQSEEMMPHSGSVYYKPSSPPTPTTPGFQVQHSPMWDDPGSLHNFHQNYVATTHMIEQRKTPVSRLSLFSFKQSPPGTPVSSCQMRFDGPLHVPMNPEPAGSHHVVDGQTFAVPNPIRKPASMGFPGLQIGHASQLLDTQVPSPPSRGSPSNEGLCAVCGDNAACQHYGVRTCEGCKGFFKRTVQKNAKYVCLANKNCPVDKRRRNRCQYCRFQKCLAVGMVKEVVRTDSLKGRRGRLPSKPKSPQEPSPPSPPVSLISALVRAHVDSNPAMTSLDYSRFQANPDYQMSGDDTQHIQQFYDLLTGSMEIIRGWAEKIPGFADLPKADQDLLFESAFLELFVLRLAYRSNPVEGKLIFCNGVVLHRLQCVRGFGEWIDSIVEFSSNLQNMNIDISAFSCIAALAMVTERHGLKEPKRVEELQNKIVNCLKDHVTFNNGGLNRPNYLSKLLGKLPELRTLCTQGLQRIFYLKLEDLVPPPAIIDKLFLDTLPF
X-box-binding protein 1 (Homo sapiens), sequence (P17861 whole entry, looked up): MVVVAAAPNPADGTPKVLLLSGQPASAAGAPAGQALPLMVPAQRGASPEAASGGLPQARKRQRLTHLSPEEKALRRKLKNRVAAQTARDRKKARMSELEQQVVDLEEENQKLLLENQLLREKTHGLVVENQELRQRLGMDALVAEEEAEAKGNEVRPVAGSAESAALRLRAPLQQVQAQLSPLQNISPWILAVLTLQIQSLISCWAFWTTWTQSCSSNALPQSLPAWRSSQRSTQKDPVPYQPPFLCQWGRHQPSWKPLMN
Glucocorticoid receptor (Homo sapiens), sequence (P04150 whole entry, looked up, the tested form may be a part): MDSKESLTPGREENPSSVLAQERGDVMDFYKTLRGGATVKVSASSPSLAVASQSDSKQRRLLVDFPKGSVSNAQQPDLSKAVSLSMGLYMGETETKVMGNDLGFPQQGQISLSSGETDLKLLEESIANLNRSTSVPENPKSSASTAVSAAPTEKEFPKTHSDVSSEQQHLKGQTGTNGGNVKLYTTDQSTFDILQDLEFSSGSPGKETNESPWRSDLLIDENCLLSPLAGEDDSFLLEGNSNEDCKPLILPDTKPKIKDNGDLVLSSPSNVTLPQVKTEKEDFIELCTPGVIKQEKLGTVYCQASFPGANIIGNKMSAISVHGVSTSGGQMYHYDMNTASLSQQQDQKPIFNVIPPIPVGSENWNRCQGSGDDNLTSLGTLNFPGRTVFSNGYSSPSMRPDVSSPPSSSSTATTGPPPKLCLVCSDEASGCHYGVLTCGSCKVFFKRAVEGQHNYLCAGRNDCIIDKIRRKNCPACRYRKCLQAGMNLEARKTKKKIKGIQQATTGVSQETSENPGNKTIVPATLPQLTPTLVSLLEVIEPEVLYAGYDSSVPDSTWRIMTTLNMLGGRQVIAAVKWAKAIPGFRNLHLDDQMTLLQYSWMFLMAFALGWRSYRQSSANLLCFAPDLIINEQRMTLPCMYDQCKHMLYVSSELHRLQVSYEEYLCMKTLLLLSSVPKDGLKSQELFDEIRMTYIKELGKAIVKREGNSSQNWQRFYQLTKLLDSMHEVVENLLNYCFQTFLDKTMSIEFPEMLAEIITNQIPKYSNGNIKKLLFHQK
Hepatocyte nuclear factor 4-alpha (Homo sapiens), sequence (P41235 whole entry, looked up): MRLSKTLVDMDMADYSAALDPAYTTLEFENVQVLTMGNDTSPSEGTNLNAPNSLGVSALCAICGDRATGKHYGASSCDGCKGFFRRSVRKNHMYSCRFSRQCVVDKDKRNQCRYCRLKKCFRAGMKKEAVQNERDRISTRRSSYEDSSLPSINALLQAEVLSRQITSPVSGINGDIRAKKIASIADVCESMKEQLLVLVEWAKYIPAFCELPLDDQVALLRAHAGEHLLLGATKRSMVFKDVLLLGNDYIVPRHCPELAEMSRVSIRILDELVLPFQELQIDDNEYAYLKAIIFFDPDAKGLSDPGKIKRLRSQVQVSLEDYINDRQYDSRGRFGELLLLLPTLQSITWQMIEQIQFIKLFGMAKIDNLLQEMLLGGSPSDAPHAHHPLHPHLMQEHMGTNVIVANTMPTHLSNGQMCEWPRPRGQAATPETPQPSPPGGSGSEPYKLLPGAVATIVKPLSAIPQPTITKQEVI
Transcriptional activator Myb (Homo sapiens), sequence (P10242 whole entry, looked up): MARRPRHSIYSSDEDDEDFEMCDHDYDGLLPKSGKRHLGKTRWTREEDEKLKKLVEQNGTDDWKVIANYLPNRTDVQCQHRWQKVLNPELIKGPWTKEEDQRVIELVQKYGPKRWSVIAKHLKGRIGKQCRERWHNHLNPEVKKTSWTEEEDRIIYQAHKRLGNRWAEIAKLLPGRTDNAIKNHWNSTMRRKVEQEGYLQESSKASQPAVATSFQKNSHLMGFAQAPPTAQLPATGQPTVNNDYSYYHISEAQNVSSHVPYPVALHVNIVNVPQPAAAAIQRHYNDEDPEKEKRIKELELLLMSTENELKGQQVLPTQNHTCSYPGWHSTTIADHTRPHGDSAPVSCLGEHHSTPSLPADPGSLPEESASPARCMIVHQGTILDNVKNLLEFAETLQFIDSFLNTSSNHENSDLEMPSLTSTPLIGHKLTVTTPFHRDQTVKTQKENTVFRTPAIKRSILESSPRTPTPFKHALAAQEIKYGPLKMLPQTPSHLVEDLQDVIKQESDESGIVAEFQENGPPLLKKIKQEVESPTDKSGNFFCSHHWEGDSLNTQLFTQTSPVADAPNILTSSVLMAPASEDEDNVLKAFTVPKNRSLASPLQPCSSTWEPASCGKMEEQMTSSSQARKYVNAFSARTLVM
Oxysterols receptor LXR-beta (Homo sapiens), sequence (P55055 whole entry, looked up, the tested form may be a part): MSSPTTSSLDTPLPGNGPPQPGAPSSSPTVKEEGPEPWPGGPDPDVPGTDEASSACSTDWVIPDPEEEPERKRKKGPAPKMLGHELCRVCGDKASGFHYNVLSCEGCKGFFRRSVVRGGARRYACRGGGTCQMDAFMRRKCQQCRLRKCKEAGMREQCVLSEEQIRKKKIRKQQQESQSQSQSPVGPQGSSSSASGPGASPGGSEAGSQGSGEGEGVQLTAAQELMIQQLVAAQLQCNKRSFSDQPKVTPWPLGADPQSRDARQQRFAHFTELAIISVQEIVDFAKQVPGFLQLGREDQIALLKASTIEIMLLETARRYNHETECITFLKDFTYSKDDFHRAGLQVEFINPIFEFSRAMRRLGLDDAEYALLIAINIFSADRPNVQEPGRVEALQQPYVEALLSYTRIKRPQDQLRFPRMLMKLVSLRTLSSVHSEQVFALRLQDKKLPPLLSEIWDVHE

As for `Cc1ncc([N+](=O)[O-])n1CCO`, the outcome in assay [1], in assay [2], in assay [3], in assay [4], in assay [5] and in assay [6] was inactive. For the same molecule, the molecule was called inactive in [7], in assay [8], in assay [9] and in assay [10].

A word on the AC50: it is the concentration at which the activity in the assay is half-maximal. As for `CCCOC(=O)c1c(Cl)c(Cl)c(Cl)c(Cl)c1C(=O)OCCC`, the outcome in assay [1], in assay [11], in [12], in assay [8], in [13] and in assay [14] was inactive. In addition, the molecule was classed as inactive in [9]. The AC50 is 130 µM (active) in [4] and 146 µM (active) in [10].

For the molecule `CC(C)c1ccccc1O`, the molecule was called inactive in assay [1], in assay [11], in assay [4], in assay [12], in assay [15] and in assay [8]. The call in assay [9] and in assay [10] was inactive.

Regarding `CN1CCOCC1`, the call in [1], in assay [11], in [3], in [5], in assay [6] and in assay [16] was inactive. In addition, the result in assay [15], in [13], in [9] and in assay [10] was inactive.

Turning to `COc1ccc(OC)c(N=Nc2c(O)ccc3ccccc23)c1`, the result in assay [1], in assay [11], in assay [3], in [4], in assay [6] and in assay [17] was inactive. The molecule was called inactive in [18], in assay [7], in assay [8], in [14], in assay [9] and in assay [10].

On to `CC1(C)C(=O)N(Cl)C(=O)N1Br`, for which the call in [1], in [2], in assay [4], in assay [12], in [16] and in assay [17] was inactive. The result in assay [7], in [13], in assay [14], in assay [9] and in assay [10] was inactive.

`BrCc1cccc(Oc2ccccc2)c1`: the result in assay [1], in assay [11], in assay [2], in [4], in assay [12] and in assay [5] was inactive. The result in assay [6], in [16], in assay [18], in assay [8], in [13] and in [9] was inactive. Moreover, the outcome in assay [10] was inactive.

The values are drawn from PubChem BioAssay (EPA / NIEHS).
